Data: the supplement of paper PMC3334620
Whole data set: some 33,000 sequences, median “E-score (-0.5 to 0.5)” near -0.01, cut for the highest 2% near 0.26. Shown is part of a subset that was picked to be rich in the highest values.

Each sequence was assayed against Ste12 (UniProt P13574) (assay: PBM E-score (8-mer binding enrichment) (E-score (-0.5 to 0.5)); higher = stronger / more preferred TF binding). Conditions: protein concentration: 200 nM; construct: GST-DNA-binding domain.
Procedure: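 Universal 'all 10-mer' protein binding microarrays (Agilent AMADID 015681) probed with GST-tagged S. cerevisiae TFs (full-length or DBD) made by in vitro transcription/translation (PURExpress), about 100-200 nM. Bound TF was detected with fluorescent anti-GST. Each ungapped 8-mer (which stands for itself and its reverse complement) is scored by the PBM enrichment score (E-score), a modified Wilcoxon-Mann-Whitney statistic from -0.5 to +0.5, computed with the Universal PBM Analysis Suite. Scale: above 0.35 generally sequence-specific binding.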

UniProt P13574, sequence (P13574 whole entry, the tested form may be a part): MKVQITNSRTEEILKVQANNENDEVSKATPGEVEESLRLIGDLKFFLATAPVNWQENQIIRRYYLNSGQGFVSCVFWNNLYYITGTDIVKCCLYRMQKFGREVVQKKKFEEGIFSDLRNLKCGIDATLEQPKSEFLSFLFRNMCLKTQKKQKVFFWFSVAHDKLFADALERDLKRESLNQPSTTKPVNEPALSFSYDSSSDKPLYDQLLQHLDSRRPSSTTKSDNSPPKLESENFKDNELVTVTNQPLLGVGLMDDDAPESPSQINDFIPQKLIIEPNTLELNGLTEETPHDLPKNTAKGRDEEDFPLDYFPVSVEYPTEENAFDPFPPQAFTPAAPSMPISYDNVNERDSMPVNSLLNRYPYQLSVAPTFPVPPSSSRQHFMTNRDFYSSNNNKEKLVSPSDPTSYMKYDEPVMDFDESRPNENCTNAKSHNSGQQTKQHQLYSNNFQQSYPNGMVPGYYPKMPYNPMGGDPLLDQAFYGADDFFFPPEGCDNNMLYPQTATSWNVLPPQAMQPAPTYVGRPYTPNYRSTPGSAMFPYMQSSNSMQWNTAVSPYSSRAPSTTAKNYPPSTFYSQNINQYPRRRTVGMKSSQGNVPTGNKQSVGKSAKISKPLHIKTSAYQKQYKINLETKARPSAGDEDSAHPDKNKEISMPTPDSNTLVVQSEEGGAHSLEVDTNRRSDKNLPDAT

Sequence | PBM E-score
ATTTCAGA | 0.00371
ACCCCACC | 0.373
ACGGGCCC | -0.199
ATACGATC | 0.157
ATATGATA | 0.271
AAAAAGCG | 0.317
GTAACAGA | 0.334
TAGTGACA | -0.0814
ACTATGCG | 0.0582
AAAGTTTC | 0.329
AGGGCTTC | -0.0834
CAAAATAA | 0.33
ACGTTGGC | -0.0145
TGAAACCA | 0.438
TAGAAAAA | 0.0605
ATATTAAT | 0.298
ATCTCAAA | 0.27
TCGAGCGA | -0.0486
AAATGAAG | 0.257
CGATGTGA | 0.046
CCAGCAGG | -0.107
CCCCTACC | 0.0111
GGGTAAAC | 0.119
AAGCTCGT | -0.195
CAAAAGTG | 0.00054

Sequence | PBM E-score
AGAAACCA | 0.194
CCGGCTAC | 0.0776
AATGGAGC | -0.0645
AACTTATT | 0.333
AGGATTGC | -0.025
ACGACTAT | -0.0677
CCCGGCCG | -0.239
CGTTATAA | 0.143
AAAAATAG | 0.24
GGGGTTTA | 0.00666
ATCCGAAT | 0.192
AACAATAC | 0.0824
CGCGGGTA | 0.0349
GTGATCGA | 0.161
GGCGGGAA | 0.00719
ACTAATAG | 0.0525
ATGTTTTA | 0.374
AAGTTTTC | 0.0212
ACAAATTG | 0.177
ACCAAAAT | 0.254
AGAAAGGA | -0.0699
TATCAAAA | 0.302
AAAATGAA | 0.27
GCGGGGTA | 0.143
GGAAAAAC | 0.322

Sequence | PBM E-score
TCGGTACA | 0.0794
CCATCAAC | -0.144
CTTTGCAC | -0.0246
ACAAGGAC | -0.129
GGGGCTAC | -0.0752
CACCTAAA | 0.0511
ATCAATTC | 0.0349
CTTCGCTC | -0.224
ACCAGTCT | -0.25
CTGTCAAG | -0.2
CAGATCAA | 0.00349
CGGCTGAA | -0.0336
ATTTGATA | 0.258
CTAGAATA | 0.171
CCCCGCCA | 0.38
CGCAAGGC | 0.049
CAAAACGC | 0.229
ACCTCATC | -0.0717
AGGTAGCC | -0.26
AAACTTAA | 0.298
ACGCTTGC | -0.116
CACCGTGC | 0.131
ACTATTGG | -0.0275
TAAGCCAA | 0.00854
ATCCTCAA | 0.00575

Sequence | PBM E-score
AACACATG | 0.128
CTTGACCC | -0.129
AAATTCTA | 0.0535
ATGTTCTC | -0.124
AAATATTC | 0.14
AAACTGTA | 0.135
GAAAGAAA | 0.297
CCCGTCAC | 0.0322
TCAGGTCA | -0.015
CTAACGAA | 0.11
ACAAAACG | 0.35
CAACCTGC | 0.0657
CCCGACGA | 0.284
CGAAAAAG | 0.212
TATATGAA | 0.17
ATTTCGGA | 0.181
ATATTTCA | 0.139
AAAGTCGT | -0.0472
ATAAATAG | 0.0906
CCCGTAAG | -0.0733
CTCCAGAA | -0.152
CATAGCGG | -0.207
CTTTTTAA | 0.104
GTCTGAAC | 0.114
CTCCCCGC | 0.386

Sequence | PBM E-score
CTAAAAAC | 0.023
CCCCCTCC | -0.121
AATAAATA | 0.21
TATATTAA | 0.22
ACTTGAAG | 0.119
AACAATTC | 0.124
GCAATCAA | 0.0398
TCTGAAGA | -0.149
ATGCCTCC | -0.0978
CCTCCCCC | -0.134
CGTTACAC | 0.122
CCCAGCGG | -0.192
CCCAGGGC | -0.256
CTCCCCGA | 0.0416
ACAACTGG | -0.0989
AACAGCGC | -0.0225
AAGCAGCC | -0.078
ACGCTCTC | -0.122
GTATTAAC | 0.132
TCGTTTCA | 0.467
GGTTCTCA | 0.0128
ACAAAACC | 0.171
GCACAGCA | -0.102
ATCTAAAC | 0.127
CAACCGCG | 0.0561

Sequence | PBM E-score
AAATTAAA | 0.206
AAATTTTA | 0.132
GAAAAACA | 0.21
CAAACATG | 0.179
AACGTTTG | 0.0498
GACTTGCC | -0.305
AGTCCATC | -0.306
AATTTCAA | 0.106
AAACACTT | 0.12
GACATTTA | -0.0124
ACCTCCCA | -0.187
CCCACCCA | 0.269
GCTTGGGA | -0.164
CCTTAAAA | 0.162
ATAATAAA | 0.255
GATTTCGC | 0.2
GATTAAAA | 0.234
AATATGAC | 0.0945
AAACGAAA | 0.248
GCTGAAAC | 0.485
CAGCTCAC | -0.301
GAAACCGC | 0.351
AGCGCTAG | -0.0146
CAGAGCAC | 0.0445
AACTCATG | 0.129

Sequence | PBM E-score
ATCTACGG | -0.0913
CATGGGAA | -0.0149
ATTATTTG | 0.106
AACGGTGA | -0.122
GCGTAACA | -0.0008
GCCTGGGA | -0.23
GATTCGAA | 0.277
CCCACCCC | 0.391
CAACAGCC | -0.0347
ATTTCACG | 0.122
CGCGGGAC | 0.012
AAACGGAG | 0.0885
GCGGTTTA | 0.13
AGAAAACA | 0.152
CAGCTGCG | -0.0692
GGGTTTGA | 0.18
GTGATAAA | 0.131
CTTGTGTA | 0.0226
GCAATAAA | 0.279
AAAATAAT | 0.293
CTCTAGAG | -0.162
AGTGAAAC | 0.394
AGCCGGCG | 0.106
ATTAAAAT | 0.32
ACTAAAAA | 0.203

Sequence | PBM E-score
CAAAAAAA | 0.352
GAGCTCCC | -0.0992
CCGCAAGC | -0.226
AGCGATCG | 0.00873
AACAAAAG | 0.119
ACAACTGA | 0.293
ATATTTTA | 0.235
GGAACGCC | -0.017
GGTTACTA | 0.0972
AGATGTGA | 0.262
CCCTCCCC | 0.333
ATGAGACC | -0.144
TCCACCCA | -0.0525
ACCCAAAG | -0.0486
GCCTGAAA | 0.273
ATCTCAGC | -0.112
CCGAATTC | -0.00494
AGAACAAG | 0.0467
TCCTGGCA | -0.0322
GCCCTCCC | 0.115
TACGTCGA | 0.0119
GATGAATC | 0.0548
CCGCCTCC | -0.123
AAACATTA | 0.207
TAGTTTCA | 0.36

Sequence | PBM E-score
CACTTTAA | 0.159
ATGAAAAA | 0.305
ACAAGAAA | 0.28
CTTTATTA | 0.112
GCCGCGGA | 0.0303
GGTTTTCA | 0.311
GGCGCTCA | -0.066
ACATAGCA | -0.115
CTTATGAA | 0.204
ATATCATC | 0.141
CAGGGCGA | -0.103
CTCTGAAA | 0.294
AACTTTAT | 0.165
AAAGGGAT | 0.00067
TTACCAAA | 0.263
CAGGTTTC | 0.361
ACGAAAAG | 0.16
AACGATCT | 0.153
CAGACATA | 0.0544
AATTTACC | 0.137
GGTTTCGA | 0.193
CCTTTTTA | 0.051
TGATTACA | -0.00637
AGGGTTTA | 0.00108
AGGGGCGG | 0.452

Sequence | PBM E-score
TCCACAGA | 0.124
ATGTCTCC | -0.0509
CCCTGAAC | 0.0241
CGCCGCAG | 0.0202
ATTTTTCG | 0.294
GGCCAAAA | 0.0718
GAGGTAAA | 0.334
TATACAAA | 0.127
GCTGCGCA | -0.229
AGTGTTTA | 0.174
GGTTGAGA | -0.103
GGGTAAAA | 0.295
CAAACAAC | 0.223
AGAAGAGC | -0.161
GCTTAAAC | -0.0138
AAGAGTTG | -0.149
TTACAAAA | 0.301
AAATCTGG | 0.21
CGGTTTCC | 0.1
GATGAACC | 0.062
ACTTTCAT | -0.0303
CGCTCGAA | -0.0852
TGTTACAA | 0.387
ACAAACAC | 0.266
AAAAAACA | 0.331

Sequence | PBM E-score
AGGTTACT | 0.0862
AAGTATGC | -0.197
GAGGTTAA | 0.0122
AGGAGGGC | -0.081
CTGAAATA | 0.202
AACAAAAA | 0.332
ATCGTCGG | 0.00187
CCCGAGTC | 0.0359
GCCCCCAA | -0.0804
CCCATAAA | -0.0663
ATTTAATG | 0.272
CTGTGTCA | 0.0491
CAAAGTAA | 0.125
ATTAAAGC | 0.0638
GTTTATTA | 0.304
CGAGCCAG | -0.0693
ACTGTGAT | -0.0243
CCCGCCGA | -0.0475
CCGCCAGG | -0.206
ATCTAAAA | 0.285
ACATCTTA | -0.0589
GCCGCCGC | -0.0603
ATTTTTGG | 0.183
TTCCGAAA | 0.264
AAACGGAT | 0.265

Sequence | PBM E-score
CACAGGTA | 0.0125
ACCCGTCC | -0.0354
AACAAATT | 0.268
AACCCACA | -0.0351
ACATGGAC | -0.00801
ATTGTAGC | 0.0213
TTCTCAAA | 0.291
ACGGGAGC | -0.111
TGTACTAA | 0.053
GCGTTTAA | 0.103
CACTGGAA | -0.101
ATAAAACC | 0.294
AATACAAT | 0.0948
CTGATACC | 0.0308
ATGGGGTA | -0.0735
CGCTGGCA | 0.00792
GTTTCGAA | 0.325
ATGAGAGC | -0.126
ACAACTCG | 0.0864
ACGATTGA | 0.158
CTGTTTCC | 0.0865
CGATTCGC | 0.0897
CACCTATC | 0.0217
GCTATGAC | 0.0507
AAACAGTT | 0.245

Sequence | PBM E-score
ACCCTCCT | -0.00559
GGAATCCC | 0.0198
GAGTTGGA | 0.0912
AAAACAGG | -0.0182
CCCGCGAG | 0.119
GTAAAACA | 0.323
TGTATCAA | 0.392
AGAAAACG | 0.0569
GGTTAGCA | -0.0625
ACGGTTTC | 0.2
CTGAAAGA | 0.00814
AATAAGAA | 0.276
CCTCAAAA | 0.198
ACTTAAAA | 0.183
TCATGAGA | 0.0861
ATAAAGCC | 0.00222
TGAGGTAA | 0.128
TCATTACA | 0.18
TACTGAAA | 0.358
CGATCTCC | -0.108
AAACCGTT | 0.00687
ACCACCCC | 0.0858
AGGGGAGG | 0.348
ACCGCCCG | -0.057
ACTTCCCT | -0.0919

Sequence | PBM E-score
ATCAGCCA | -0.0331
AGATACAT | 0.00257
ACCTAAAT | 0.11
CGTGGTAA | -0.0665
TATTTAAA | 0.379
TTATTAAA | 0.321
GATTTATA | 0.182
ACGGCAAT | 0.0277
CGAAACCA | 0.209
ATAGCATA | -0.011
TACCGAAA | 0.0921
CCGTTGCA | 0.0898
CTTGGTTA | 0.052
TAGTTTGA | 0.0916
CACCCATA | 0.105
CAACATCA | 0.0676
CCCCGTAC | -0.0713
CTGATCAG | -0.0327
TAGTTTAA | 0.171
ATGAAACG | 0.484
GCCCCTCA | 0.0515
